ERa SRC1 inh = blocks coactivator binding to human estrogen receptor alpha; P03372; TR-FRET ER-alpha LBD / SRC-1 peptide, estradiol-bound; inhibition, % at 25.6 µM; 86,000 tested, 1.7% active; AID 629; in the data active = inhibition above about 50%;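 note: 0% = receptor plus peptide control and 100% = peptide only without receptor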
ERb coact inh = ER-beta (human) coactivator binding inhibition. TR-FRET ER-beta LBD / SRC1-Cy5 peptide binding; receptor agonist-loaded with 1 µM estradiol. AID 633. 86,000 tested, 1.3% active. inhibition, % at 25.6 µM;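 active = compounds whose percent inhibition of the receptor-coactivator binding signal exceeds about 50% in the single-dose screen, limit read from the data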;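 note: 0% = receptor plus peptide wells without compound and 100% = peptide-only wells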
Target sequence (Q92731 whole entry, looked up, the tested form may be a part): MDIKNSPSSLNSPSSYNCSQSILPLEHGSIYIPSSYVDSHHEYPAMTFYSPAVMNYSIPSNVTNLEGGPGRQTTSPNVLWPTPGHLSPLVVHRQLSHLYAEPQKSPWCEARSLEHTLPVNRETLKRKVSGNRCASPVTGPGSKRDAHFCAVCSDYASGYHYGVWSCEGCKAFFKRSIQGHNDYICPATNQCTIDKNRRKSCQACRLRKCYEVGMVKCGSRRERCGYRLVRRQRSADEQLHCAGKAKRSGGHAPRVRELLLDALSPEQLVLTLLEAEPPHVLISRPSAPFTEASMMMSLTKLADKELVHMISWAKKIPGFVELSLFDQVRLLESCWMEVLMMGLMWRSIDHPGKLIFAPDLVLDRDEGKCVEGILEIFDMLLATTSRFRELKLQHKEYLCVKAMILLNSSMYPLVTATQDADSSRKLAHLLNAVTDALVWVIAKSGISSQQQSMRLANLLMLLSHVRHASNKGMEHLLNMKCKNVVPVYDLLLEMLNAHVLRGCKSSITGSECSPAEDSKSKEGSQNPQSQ
ERa SRC1 pot = ER-alpha (human) coactivator binding potentiation; P03372; TR-FRET ERalpha-LBD/SRC-Cy5 coactivator binding, 2 h; 100 = basal binding, no effect; coactivator binding (% of control), % at 25.6 µM; 86,000 tested, 1.3% active; AID 639; in the data active = activity above about 200%;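 note: binding measured in presence of low estradiol as agonist stimulus; 0% = peptide alone without receptor and 100% = receptor with peptide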
Smad3 inh = blocks human Smad3 binding to FoxH1 peptide; P84022; TR-FRET Smad3/Dy647-FoxH1 peptide binding, europium anti-His; inhibition, % at 25 µM; 88,000 tested, 0.29% active;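 active = compounds that reduce the energy-transfer binding signal between the protein and its labelled peptide by more than half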;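 note: 0% = Smad3 plus labelled peptide maximal FRET and 100% = peptide-only background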
Active calls of the source: *; · = not tested or not shown; [ ] = another dose, or the depositor's remark. An excerpt weighted towards active compounds, which were near 3.7% of everything screened.

SMILES	ERa SRC1 inh	ERb coact inh	ERa SRC1 pot	Smad3 inh
O=C(Cc1ccccc1)Nc1ccc2oc(-c3cccnc3)nc2c1	-63.5	-16.5	789.5*	2.1
CN(CC(=O)NC(c1ccccc1)c1ccccc1)Cc1nc2ccccc2c(=O)[nH]1	4.3	5.2	102.3	3.7
CC(C)c1ccc(/C=C2/C=C(c3ccc4ccccc4c3)OC2=O)cc1	·	·	·	-8.6
O=c1c2ccccc2nc(CSc2nnnn2-c2ccccc2)n1-c1ccccc1Cl	78.4*[fluorescence artefact?]	58.8*[fluorescence artefact?]	97.5	18.6
Cc1ccc2nc(NC(=O)COC(=O)c3ccc(Br)o3)sc2c1	15.4	31.6	82.1	-0.5
N=C(N)SC(c1ccccc1)c1ccccc1	·	·	·	-3.8
COc1ccc(CNC(=O)C(c2ccc(C)o2)N(Cc2cccs2)C(=O)Cc2cccs2)cc1 (stereo unspecified)	-0.7	-1.4	108.9	1.3
Cc1c(Cl)cc(C(C)(C)C)c(O)c1Cc1c(C)c(Cl)cc(C(C)(C)C)c1O	·	·	·	15.8
CC(CO)(CO)Nc1ncnc2ccccc12	·	·	·	1.2
C[n+]1cccc(/C=C/c2ccc3cccc(O)c3n2)c1	·	·	·	39.9
COC(=O)c1ccc(Oc2nc(Nc3ccc(C)c(C)c3)nc(N(C)C)n2)cc1	-6.3	1.3	90.4	5.0
O=C(Nc1ccc2oc(-c3ccncc3)nc2c1)c1c(F)c(F)c(F)c(F)c1F	22.2	10.9	265.7*	-22.3
N#C/C(=N\Nc1ccccc1F)C(=N)N1CCCCC1	-5.0	60.0*[fluorescence artefact?]	127.8	-1.3
Cn1c(=O)c2ncn(CC(=O)Nc3ccc4oc(-c5cccc6ccccc56)nc4c3)c2n(C)c1=O	74.9*[fluorescence artefact?]	36.5	43.9	-1.4
O=c1c2cc(N3CCOCC3)ccc2[nH]c(=S)n1Cc1ccco1	47.2	51.1*	98.9	4.9
CCC(Cc1ccccc1)NC(=O)CCn1cccc1 (stereo unspecified)	-15.9	-11.5	112.3	-11.4
Cc1cc(C)n(CC(O)COc2ccccc2)n1 (stereo unspecified)	53.0*	-0.5	100.6	5.5
Cc1nn(C)c(C)c1NC(=O)CSc1nc(Cc2ccccc2)nc2c1cnn2-c1ccccc1	81.8*[fluorescence artefact?]	56.0*[fluorescence artefact?]	140.9	1.8
COc1cccc(-c2nc(CS(=O)(=O)CC(=O)Nc3cc(C)ccc3C)c(C)o2)c1	16.3	12.4	213.8*[fluorescence artefact?]	-6.4
Clc1ccc2nc(CSc3nc4ccccc4o3)cn2c1	-0.4	-10.0	102.0	-1.7
COc1ccc(Cn2c(-c3ccco3)nc3oc4cc(OC)ccc4c(=O)c3c2=O)cc1	49.5	53.8*[fluorescence artefact?]	570.8*[fluorescence artefact?]	-83.9
CCc1nc2ccccc2c(C(=O)OCC(=O)Nc2cccc(S(=O)(=O)N3CCOCC3)c2)c1C	-13.3	-18.3	115.1	89.2*
COCCCn1c2nc3ccccc3nc2c2c(=O)n(-c3ccccc3OC)c(C)nc21	12.2	4.7	318.9*	7.0
CN1CCN(c2nc3c(c(=O)n(C)c(=O)n3C)n2C)CC1	·	·	·	0.4
Cc1c(C#N)c(N=CN(C)C)c(C(=O)c2ccc(Br)cc2)n1-c1ccc(Cl)cc1	-6.5	-4.4	104.9	4.2
SMILES	ERa SRC1 inh	ERb coact inh	ERa SRC1 pot	Smad3 inh
CC(C)(CO[C@@H]1C[C@@H]2CC[C@@]1(C)C2(C)C)[N+](=O)[O-]	·	·	·	-1.8
CC(=O)O[C@]1(C)N=NC2(CCCCC2)O1	·	·	·	-7.3
N#Cc1nc(-c2ccc(OCc3ccc(Cl)cc3)cc2)oc1NCc1cccnc1	50.8*	23.7	129.9	-1.3
Cn1cnnc1SCC(=O)Nc1sccc1C#N	28.2	18.9	73.5	5.4
CC(C)c1ccc(NC(=O)CSc2nc3c(c(=O)[nH]2)CCC3)cc1	100.2*[fluorescence artefact?]	4.9	120.2	2.6
CN1C(=O)C(O)(C2OC(C)(C)CCC2=O)c2ccccc21 (stereo unspecified)	-3.1	4.9	114.0	10.4
Cc1cc(C)nc(NC(=O)c2ccc(Cl)c(Cl)c2)n1	4.2	-2.0	99.2	3.7
O=C(O)CCn1ccnc1-c1ccccc1	-10.3	-0.7	475.1*	5.2
O=C(Nc1nc(-c2cccs2)cs1)c1ccc(S(=O)(=O)N2CCCCC2)cc1	-2.2	-4.4	234.9*	-7.1
O=C(Nc1ccc(Cc2ccncc2)cc1)c1ccc(S(=O)(=O)N2CCOCC2)cc1	-5.2	-8.2	112.4	-3.3
Cc1nc(SCC(=O)NCCc2ccccc2)c2oc3ccccc3c2n1	26.0	6.8	264.1*[fluorescence artefact?]	23.8
Cc1sc2nc(C(C)Nc3ccccc3N3CCOCC3)[nH]c(=O)c2c1C (stereo unspecified)	-12.2	-4.6	253.9*	-2.8
COc1nc(C)nc(NC(=O)NS(=O)(=O)c2ccc(C)cc2)n1	4.8	50.6*[fluorescence artefact?]	79.8	-9.8
N=C(N)c1ccc(-c2ccc(-c3ccc(C(=N)N)cc3)o2)cc1	·	·	·	1.8
C[C@@H]1Oc2ccc(C(=O)C[C@@H](C(=O)O)c3ccc4c(c3)OCO4)cc2O1	·	·	·	-4.8
Cc1cc(=O)[nH]c(SCC(=O)NCc2ccco2)n1	50.0	65.7*	56.2	12.9
Cc1cc(Cc2c(C)c(C)c(Cc3cc(C)cc(C(C)(C)C)c3O)c(C)c2C)c(O)c(C(C)(C)C)c1	·	·	·	-3.9
Cc1cc(C)c2nc(SCC(=O)Nc3ccccc3N3CCOCC3)c(C#N)cc2c1	21.1	33.4	353.2*[fluorescence artefact?]	7.2
CCN1CCc2nc(SCC(=O)Nc3ccc(OC)cc3)c(C#N)cc2C1	38.8	5.2	11.3	-8.1
O=c1[nH]c2ccccc2c(=O)n1Cc1ccco1	-1.8	62.8*	98.3	-1.1
N#Cc1c(-c2ccco2)cc(-c2cccnc2)nc1N	47.7	37.3	72.8	6.0
Cc1c(SCCO)c(=O)[nH]c2cc3c(cc12)OCO3	16.4	22.7	66.7	11.3
Cc1cc(C)n(-c2nc(SCCN(C)C)c3c4c(sc3n2)CCCC4)n1	0.7	-14.9	86.7	15.9
COC(=O)c1cc2sc(Cl)cc2n1CC(=O)Nc1ccc(OC)c(OC)c1OC	53.6*[fluorescence artefact?]	24.8	108.7	7.4
Cc1cccc2cc(C#N)c(N3CCN(C)CC3)nc12	1.8	6.7	113.2	13.5
SMILES	ERa SRC1 inh	ERb coact inh	ERa SRC1 pot	Smad3 inh
CC(C)(C)NC(=O)/C=N/O	3.1	98.6*[fluorescence artefact?]	101.6	-7.4
CCC(=O)Oc1ccc(/C(CC)=C(\CC)c2ccc(OC(=O)CC)cc2)cc1	-2.8	-0.5	376.4*	-8.7
CCCC(=Nc1ccccc1)C1=C(O)C(C(=O)OC)C(C)(C)CC1=O (stereo unspecified)	-0.6	-1.8	129.4	0.5
Cn1c(=O)c2c(nc(SCC(=O)O)n2Cc2cc3c(cc2Cl)OCO3)n(C)c1=O	15.5	2.4	99.5	9.4
Brc1ccc(-c2nn3c(-c4ccco4)nnc3s2)o1	25.4	26.6	93.7	7.5
COc1cccc(Cn2c(NCc3ccco3)nc3c2c(=O)n(C)c(=O)n3C)c1	-5.1	-0.1	92.7	7.0
CCc1c(C)sc(NC(=O)CC#N)c1C#N	76.7*[fluorescence artefact?]	64.2*[fluorescence artefact?]	40.2	1.4
Cc1sc(NC(=O)CSc2nnc3scc(-c4ccccc4)n23)c(C#N)c1C	36.8	33.5	224.5*[fluorescence artefact?]	-8.0
COc1cc(NC(=O)c2cccs2)c(C(=O)OCC(=O)NC(=O)NCc2ccccc2)cc1OC	39.3	0.9	344.4*	-418.2
O=C(Nc1ccc(OC(F)F)cc1)Nc1cccc(C(F)(F)F)c1	6.3	-3.7	97.2	-0.2
Cn1cnc([N+](=O)[O-])c1[Se]c1nc(N)nc2c1ncn2[C@H]1O[C@@H](CO)[C@H](O)[C@H]1O	·	·	·	75.2*
COc1ccc(CCn2c(N)cc(=O)[nH]c2=S)cc1OC	47.5	58.5*[fluorescence artefact?]	43.8	10.3
Cc1ccc(CN2CCN(Cc3ccc(C)o3)[C@@H](C)C2)o1	·	·	·	23.2
